For 22 compounds, Potency results are on record in PubChem BioAssay (NCATS).

Records with an inconclusive call do not appear. Entries that show only a call come without a potency. Activity calls are given as the source filed them. Calls come from the whole dose curve; as a rule, active = well fitted cell-killing curve with a large enough effect; inconclusive = small, poorly fitted or top-dose-only effect, or effect the other way; inactive = flat fitted curve, though single readings scatter.
Potency is the fitted concentration of half-maximal effect.

The nature of the assay: MultiTox-Fluor Cytotoxicity Assay - LYMP1-001 - Dead Cells (AID 946).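 Note: cells exposed to compound for 16 h.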 As to conditions: LYMP1-001 lymphoblastoid cells, dead-cell protease fluorescence; series mostly up to 92.2 µM. The source says:
NIH Chemical Genomics Center [NCGC]
NIH Molecular Libraries Screening Centers Network [MLSCN]
National Institutes of Environmental Health Sciences [NIEHS]
National Toxicology Program [NTP]
We have developed a 1536-well cell-based assay for quantitative high throughput screening (qHTS) against a number of cell lines to determine in vitro cytotoxicity of small molecules. This particular assay uses a human lymphoblastoid cell line (LYMP1-001) purchased from Coriell Institute for Medical Research.
NCGC Assay Protocol Summary:
The MultiTox-Fluor Cytotoxicity Assay (Promega) is a homogeneous method to simultaneously measure the relative number of live and dead cells in culture by detecting changes in cell membrane integrity. There are two fluorogenic peptide substrates in the assay reagent. Viable cells are determined when the cell-permeant substrate (GF-AFC) enters the cell and is cleaved by protease from live cells resulting in liberated fluorophore. This live-cell protease activity restricted to viable cells is proportional to cell number. The dead cells are determined by using fluorogenic cell-impermeant peptide substrate (bis-AAF-R110) which cleaved by dead cell proteases leaking from damaged cell membrane.
Using the MultiTox-Fluor Cytotoxicity Assay, the relative number of dead cells was measured in the lymphoblastoid cell line with complete culture medium following compound treatment for 16 hours. The assay was performed in opaque black Kalypsys 1536-well plates. In the screen, tetraoctylammonium bromide was used as positive control. Library compounds were measured for their ability to cause acute toxicity in the cell line, as reflected by an increase in dead cell protease activity, in a concentration-dependent manner. Data were normalized to the controls for basal activity (DMSO only) and 100% stimulation (15 uM tetraoctylammonium bromide). AC50 values were determined from concentration-response data modeled with the standard Hill equation.
qHTS protocol for MultiTox-Fluor Cytotoxicity assay
[Step] [Parameter] [Value] [Description]
1. Reagent; 5 uL; 2500 lymphoblastoid cells/well
2. Time; 5 hr; 37 C incubation
4. Controls; 23 nL; Tetraoctylammonium bromide 6.4pM to 92 uM
5. Time; 16 hr; 37 C incubation
6. Reagent; 5 uL; MuliTox-Fluor Assay reagent
7. Time; 60 min; Room Temperature
8. Detection; dead-cell fluorescence (Ex/Em=485/520); EnVision plate reader
Keywords: cytotoxicity, lymphoblastoid cell line, fluorescence, NTPHTS, NTPHTS_NCGC, NIEHS, EPA, DSSTox, MLSMR, MLSCN, NIH Roadmap, qHTS, NCGC
`C#CCO`: the Potency entry is “inactive”. For `CC(=O)[O-].CC(=O)[O-].O.O.[Cd+2]`, the Potency result is “inactive”. `O=[N+]([O-])c1cc(C(F)(F)F)cc([N+](=O)[O-])c1Cl`: the Potency result was “inactive”. With `ClC1=C(Cl)C2(Cl)C3C(Cl)C(Cl)CC3C1(Cl)C2(Cl)Cl` (configuration not stated), the Potency entry was “inactive”.

In the case of `O=C1C2(Cl)C3(Cl)C4(Cl)C(Cl)(Cl)C5(Cl)C3(Cl)C1(Cl)C5(Cl)C24Cl` (configuration not stated), the Potency was 31.6 µM (active).

`[Cd+2].[Cl-].[Cl-]`: the Potency result was “inactive”. For the compound `CCCCCCCCn1sccc1=O`, the Potency is 12.6 µM (active). For `O=C(CCl)c1ccccc1`, the Potency was 50.1 µM (active). To `COP(=O)(OC)O/C(=C\Cl)c1cc(Cl)c(Cl)cc1Cl` belongs “inactive”; to `C(=NC1CCCCC1)=NC1CCCCC1`, “inactive”; to `Oc1c(Br)c(Br)c(Br)c(Br)c1Br`, “inactive”. On to `O=[N+]([O-])C(Br)Br`, for which the Potency result is “inactive”.

With `N#CSCSC#N`, the Potency is 25.1 µM (active). To `CC/C(=C(\c1ccccc1)c1ccc(OCCN(C)C)cc1)c1ccc(O)cc1` belongs 50.1 µM (active). For `c1ccc2cc3c(cc2c1)-c1cccc2cccc-3c12`, the Potency result is “inactive”. For `O=C(O)C1C(C(=O)O)C2(Cl)C(Cl)=C(Cl)C1(Cl)C2(Cl)Cl` (configuration not stated), the Potency result was “inactive”. For `N#CC(Cl)Cl`, the Potency entry was “inactive”. To `Nc1ccccc1C(=O)OCCc1ccccc1` belongs “inactive”; to `OC(c1ccc(Cl)cc1)(c1ccc(Cl)cc1)C(Cl)(Cl)Cl`, “inactive”; to `O=Nc1ccc(Nc2ccccc2)cc1`, 5.01 µM (active). Turning to `C=CC(=O)OCC(CO)(COC(=O)C=C)COC(=O)C=C`, the Potency was 7.94 µM (active). As to `FC(F)(F)c1ccc(Cl)cc1`, the Potency entry is “inactive”.
